{
  "source": "PubChem BioAssay (NCATS)",
  "key": {"[1]": {"target": "Cytochrome P450 1A2 (Homo sapiens) (UniProt P05177)", "sequence (P05177 whole entry, looked up)": "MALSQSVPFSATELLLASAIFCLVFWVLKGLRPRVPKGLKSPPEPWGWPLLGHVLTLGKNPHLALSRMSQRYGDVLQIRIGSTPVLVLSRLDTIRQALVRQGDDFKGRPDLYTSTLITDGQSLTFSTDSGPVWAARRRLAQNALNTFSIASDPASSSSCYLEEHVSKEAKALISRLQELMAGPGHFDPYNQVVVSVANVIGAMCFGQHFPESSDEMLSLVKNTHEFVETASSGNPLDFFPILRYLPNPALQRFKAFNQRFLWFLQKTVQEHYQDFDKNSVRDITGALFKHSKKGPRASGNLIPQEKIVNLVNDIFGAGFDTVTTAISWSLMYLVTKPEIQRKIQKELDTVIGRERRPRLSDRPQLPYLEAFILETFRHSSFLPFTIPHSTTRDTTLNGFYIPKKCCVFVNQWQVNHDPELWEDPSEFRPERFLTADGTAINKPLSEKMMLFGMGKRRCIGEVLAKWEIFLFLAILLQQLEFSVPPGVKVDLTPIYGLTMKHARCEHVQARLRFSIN", "assay": "p450-cyp1a2 (AID 410; calls by dose curve; also: potency is read from the fitted curve at half-maximal effect)", "summary_of_the_method": "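Luminescent demethylation readout: Luciferin-ME (100uM, equal to Km) turned over by 20nM CYP1A2 for 60 min at room temperature after NADPH regeneration addition, following 10 min compound preincubation. Normalization used 57 uM furafylline as full inhibition.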"}, "[2]": {"assay": "NFAT Signaling Pathway (AID 444; active = well fitted curve in either direction with a large enough effect, not every such curve was filed as active;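 also: carbachol stimulus at about its EC50 of 1 µM final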)", "settings": "Jurkat NFAT-bla M1, carbachol, beta-lactamase ratio, 5 h; at 38 µM (top of the series)", "summary_of_the_method": "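Jurkat cells carrying an NFAT-driven β-lactamase reporter and co-transfected muscarinic M1 receptor were treated with compound plus carbachol (1 uM final, an EC50 level) for 5 h at 37 °C. CCF4 loading followed for 1 h at RT; 460/530 nm ratio gave %activity.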"}, "[3]": {"target": "Glucocorticoid receptor (Homo sapiens) (UniProt P04150)", "sequence (P04150 whole entry, looked up, the tested form may be a part)": "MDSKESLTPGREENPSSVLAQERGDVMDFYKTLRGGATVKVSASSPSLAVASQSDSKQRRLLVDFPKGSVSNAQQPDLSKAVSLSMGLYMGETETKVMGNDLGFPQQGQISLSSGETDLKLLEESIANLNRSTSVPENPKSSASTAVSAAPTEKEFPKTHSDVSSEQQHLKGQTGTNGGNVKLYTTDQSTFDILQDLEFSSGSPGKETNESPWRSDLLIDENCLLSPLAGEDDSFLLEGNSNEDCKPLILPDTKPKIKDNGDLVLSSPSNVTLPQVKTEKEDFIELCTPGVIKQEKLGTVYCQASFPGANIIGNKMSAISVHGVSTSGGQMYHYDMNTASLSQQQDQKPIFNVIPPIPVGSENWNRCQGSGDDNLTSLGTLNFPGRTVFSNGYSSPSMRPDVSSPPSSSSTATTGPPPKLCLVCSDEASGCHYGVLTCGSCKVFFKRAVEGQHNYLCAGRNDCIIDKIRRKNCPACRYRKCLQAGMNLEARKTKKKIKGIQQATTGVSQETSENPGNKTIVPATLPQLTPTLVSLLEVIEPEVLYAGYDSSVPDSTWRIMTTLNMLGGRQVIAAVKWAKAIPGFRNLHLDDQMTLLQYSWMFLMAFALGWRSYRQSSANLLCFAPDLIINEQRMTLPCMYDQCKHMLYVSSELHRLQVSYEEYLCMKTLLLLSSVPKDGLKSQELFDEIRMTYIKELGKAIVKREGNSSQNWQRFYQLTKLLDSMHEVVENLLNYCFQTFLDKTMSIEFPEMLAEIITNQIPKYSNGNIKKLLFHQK", "assay": "GR-GFP Redistribution (AID 450;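 active = compounds whose dose series gives a full or clear partial fitted curve of increased nuclear translocation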; also: potency is read from the fitted curve at half-maximal effect)", "settings": "U2OS GR-GFP nuclear translocation, laser cytometry, 2 h"}, "[4]": {"target": "Glucocorticoid receptor (Homo sapiens) (UniProt P04150)", "assay": "GR-EFC Redistribution (AID 451; calls by dose curve; also: potency is read from the fitted curve at half-maximal effect)", "settings": "CHO-K1 GR-EFC translocation, beta-gal luminescence, 2 h", "summary_of_the_method": "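CHO-K1 cells stably expressing nuclear-localized β-gal enzyme acceptor and GR fused C-terminally to the enzyme donor fragment; ligand-driven nuclear translocation restores β-gal by complementation. Compounds titrated up to 46 uM final, 2 h at 37 °C; luminescence read.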"}, "[5]": {"target": "Mitogen-activated protein kinase 10 (Mus musculus) (UniProt Q61831)", "assay": "JNK3 AlphaScreen Assay (AID 530; active = well fitted curve in either direction with a large enough effect, not every such curve was filed as active;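 also: kinase came from lysate of stimulated human HepG2 cells; potency is read from the fitted curve at half-maximal effect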)", "summary_of_the_method": "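Phosphorylation of biotinylated GST-cJun(1-79) at Ser73 is measured by AlphaScreen proximity luminescence. Enzyme is JNK3 in HepG2 lysates activated with interleukin-1beta and tumor necrosis factor alpha; ATP is 10 uM final.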"}, "[6]": {"target": "3',5'-cyclic-AMP phosphodiesterase 4B (Homo sapiens) (UniProt Q07343)", "sequence (Q07343 whole entry, looked up)": "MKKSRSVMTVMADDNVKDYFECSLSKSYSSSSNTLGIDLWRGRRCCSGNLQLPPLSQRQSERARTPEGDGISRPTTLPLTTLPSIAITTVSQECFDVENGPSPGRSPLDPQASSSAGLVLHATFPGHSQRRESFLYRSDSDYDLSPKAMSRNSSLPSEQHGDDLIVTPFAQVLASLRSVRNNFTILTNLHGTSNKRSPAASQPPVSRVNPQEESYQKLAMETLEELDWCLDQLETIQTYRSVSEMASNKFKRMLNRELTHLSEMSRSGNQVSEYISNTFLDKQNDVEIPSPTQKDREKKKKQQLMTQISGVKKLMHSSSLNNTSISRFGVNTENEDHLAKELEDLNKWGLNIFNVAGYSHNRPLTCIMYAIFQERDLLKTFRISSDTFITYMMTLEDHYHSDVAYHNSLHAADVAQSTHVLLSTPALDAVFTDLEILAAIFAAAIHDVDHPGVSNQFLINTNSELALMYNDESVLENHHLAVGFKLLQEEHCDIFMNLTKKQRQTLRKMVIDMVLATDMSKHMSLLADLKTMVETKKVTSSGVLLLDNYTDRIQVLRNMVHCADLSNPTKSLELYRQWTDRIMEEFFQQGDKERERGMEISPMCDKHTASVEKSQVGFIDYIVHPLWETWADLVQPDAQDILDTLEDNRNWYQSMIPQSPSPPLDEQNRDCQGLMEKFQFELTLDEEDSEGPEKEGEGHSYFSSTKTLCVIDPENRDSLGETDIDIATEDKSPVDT", "assay": "qHTS Assay for Inhibitors of PDE-IV (AID 607; active = well fitted activation curve with a large enough effect in the main read-out, with a control signal flat, not every such curve was filed as active)", "summary_of_the_method": "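ACTOne HEK293 cells carry a modified cAMP-gated CNG channel and express endogenous PDE4; plated 1000 cells/well, compounds up to 22.9 uM final. Membrane-potential dye fluorescence (ex 535/em 590) was read; parental cells received 10 uM forskolin + 100 uM RO 20-1724.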"}, "[7]": {"target": "Guanine nucleotide-binding protein G(i) subunit alpha-1 (Homo sapiens) (UniProt P63096)", "assay": "qHTS Assay for Inhibitors of RGS12 GoLoco Motif Activity (Green Fluorophore) (AID 879);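 also: negative values mean loss of peptide binding seen as reduced polarization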", "summary_of_the_method": "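A drop in FITC polarization marked displacement of the FITC-tagged RGS12 GoLoco peptide (10 nM) from Gαi1 (50 nM). Compounds were incubated 10 min at room temperature in Tris pH 7.5 buffer containing 150 mM NaCl, 0.1 mM GDP and 0.05% NP40; unlabeled peptide titration served as control.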"}, "[8]": {"target": "Cytochrome P450 3A4 (Homo sapiens) (UniProt P08684)", "sequence (P08684 whole entry, looked up)": "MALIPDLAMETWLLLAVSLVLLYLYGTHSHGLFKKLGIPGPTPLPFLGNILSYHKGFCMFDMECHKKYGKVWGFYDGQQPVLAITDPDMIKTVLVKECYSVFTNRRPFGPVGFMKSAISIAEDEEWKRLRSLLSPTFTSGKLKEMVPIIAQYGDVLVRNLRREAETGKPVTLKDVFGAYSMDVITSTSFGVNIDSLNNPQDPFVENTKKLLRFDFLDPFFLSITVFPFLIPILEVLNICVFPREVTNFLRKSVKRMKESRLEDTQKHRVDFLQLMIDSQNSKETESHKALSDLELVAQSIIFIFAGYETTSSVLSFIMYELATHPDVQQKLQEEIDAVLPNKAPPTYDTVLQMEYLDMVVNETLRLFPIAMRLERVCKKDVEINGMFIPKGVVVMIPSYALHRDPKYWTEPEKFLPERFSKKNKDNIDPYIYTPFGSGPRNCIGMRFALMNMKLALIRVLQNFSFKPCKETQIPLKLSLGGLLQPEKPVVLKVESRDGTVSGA", "assay": "qHTS Assay for Activators of Cytochrome P450 3A4 (AID 885); also: nearly all actives have a fitted effect of over 65% in size", "summary_of_the_method": "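CYP3A4 activity: Luciferin-PPXE O-dealkylation, 25uM substrate, 200mM KPO4, RT throughout. Read-out is luciferase luminescence; higher values reflect activation.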"}, "[9]": {"target": "Cytochrome P450 2D6 (Homo sapiens) (UniProt P10635)", "sequence (P10635 whole entry, looked up)": "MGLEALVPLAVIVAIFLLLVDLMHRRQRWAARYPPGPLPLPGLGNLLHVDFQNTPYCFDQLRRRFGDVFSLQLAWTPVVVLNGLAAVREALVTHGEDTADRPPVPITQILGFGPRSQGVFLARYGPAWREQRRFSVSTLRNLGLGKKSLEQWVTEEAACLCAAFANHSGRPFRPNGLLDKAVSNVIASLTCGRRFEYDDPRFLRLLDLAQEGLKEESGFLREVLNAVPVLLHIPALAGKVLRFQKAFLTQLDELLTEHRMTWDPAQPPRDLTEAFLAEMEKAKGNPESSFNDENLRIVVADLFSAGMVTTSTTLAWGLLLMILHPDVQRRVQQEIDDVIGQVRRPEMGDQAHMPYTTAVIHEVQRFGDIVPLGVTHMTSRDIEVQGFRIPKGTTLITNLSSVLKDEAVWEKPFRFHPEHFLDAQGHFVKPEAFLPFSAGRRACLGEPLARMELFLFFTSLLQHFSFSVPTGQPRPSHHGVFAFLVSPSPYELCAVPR", "assay": "qHTS Assay for Inhibitors and Substrates of Cytochrome P450 2D6 (AID 891);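 also: luciferin methyl ether substrate demethylated by CYP2D6 with NADPH regeneration; nearly all actives have a fitted effect of over 60% in size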", "summary_of_the_method": "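Luminescent read-out of luciferin formed by 5 nM human CYP2D6 demethylating 30 uM Luciferin-ME EGE (Km level) over 60 min at room temperature after NADPH regeneration addition. Data normalized to full inhibition by 1.43 uM quinidine.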"}, "[10]": {"target": "Muscarinic acetylcholine receptor M1 (Rattus norvegicus) (UniProt P08482)", "sequence (P08482 whole entry, looked up)": "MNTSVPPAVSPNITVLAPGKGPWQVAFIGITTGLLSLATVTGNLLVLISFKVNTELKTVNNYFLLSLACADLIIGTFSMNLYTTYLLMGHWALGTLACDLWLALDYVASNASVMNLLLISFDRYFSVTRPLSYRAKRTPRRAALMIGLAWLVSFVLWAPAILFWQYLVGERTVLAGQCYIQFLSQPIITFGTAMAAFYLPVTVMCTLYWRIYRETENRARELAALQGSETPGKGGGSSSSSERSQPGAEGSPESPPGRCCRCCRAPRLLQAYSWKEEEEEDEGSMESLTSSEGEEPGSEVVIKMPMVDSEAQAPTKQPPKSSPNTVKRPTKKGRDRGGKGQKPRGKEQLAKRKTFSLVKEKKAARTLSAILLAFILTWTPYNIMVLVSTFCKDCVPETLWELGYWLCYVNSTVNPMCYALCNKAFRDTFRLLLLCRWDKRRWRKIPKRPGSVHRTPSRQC", "assay": "qHTS Assay for Antagonists of Acetylcholine Muscarinic M1 Receptor: Kinetic Measurement of Intracellular Calcium Response (AID 943); also: nearly all actives have a fitted effect of over 75% in size", "summary_of_the_method": "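Antagonism measured as reduction of carbachol-evoked (EC80, 100 nM final) calcium flux in rat M1-CHO cells after 10 min compound exposure. Fluo-4 signal read kinetically; ratio of maximal to basal fluorescence.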"}, "[11]": {"target": "Pyruvate kinase PKM (Homo sapiens) (UniProt P14618)", "sequence (P14618 whole entry, looked up)": "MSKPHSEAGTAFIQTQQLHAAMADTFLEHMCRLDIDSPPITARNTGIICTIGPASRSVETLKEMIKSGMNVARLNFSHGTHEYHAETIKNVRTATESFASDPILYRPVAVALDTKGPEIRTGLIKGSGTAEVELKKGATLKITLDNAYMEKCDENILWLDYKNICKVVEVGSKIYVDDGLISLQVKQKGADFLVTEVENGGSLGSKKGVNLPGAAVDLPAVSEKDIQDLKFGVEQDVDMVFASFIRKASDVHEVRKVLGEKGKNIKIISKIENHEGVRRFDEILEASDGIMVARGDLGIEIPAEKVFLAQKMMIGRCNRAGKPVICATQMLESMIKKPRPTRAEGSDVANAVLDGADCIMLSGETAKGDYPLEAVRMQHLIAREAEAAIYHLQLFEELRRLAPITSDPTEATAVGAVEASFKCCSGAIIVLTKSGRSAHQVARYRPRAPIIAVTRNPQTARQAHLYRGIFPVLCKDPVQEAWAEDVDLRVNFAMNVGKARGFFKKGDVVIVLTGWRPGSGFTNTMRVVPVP", "assay": "qHTS Assay for Inhibitors of Human Muscle Pyruvate Kinase (AID 958)", "settings": "purified human PKM enzyme activity", "summary_of_the_method": "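Screening used highly purified human pyruvate kinase M2 under submaximal activity, with PEP at its Km and ADP below Km. After an hour at room temperature, ATP was read by luciferase luminescence.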"}, "[12]": {"target": "Pyruvate kinase (Leishmania mexicana) (UniProt Q27686)", "sequence (Q27686 2-499 E452W)": "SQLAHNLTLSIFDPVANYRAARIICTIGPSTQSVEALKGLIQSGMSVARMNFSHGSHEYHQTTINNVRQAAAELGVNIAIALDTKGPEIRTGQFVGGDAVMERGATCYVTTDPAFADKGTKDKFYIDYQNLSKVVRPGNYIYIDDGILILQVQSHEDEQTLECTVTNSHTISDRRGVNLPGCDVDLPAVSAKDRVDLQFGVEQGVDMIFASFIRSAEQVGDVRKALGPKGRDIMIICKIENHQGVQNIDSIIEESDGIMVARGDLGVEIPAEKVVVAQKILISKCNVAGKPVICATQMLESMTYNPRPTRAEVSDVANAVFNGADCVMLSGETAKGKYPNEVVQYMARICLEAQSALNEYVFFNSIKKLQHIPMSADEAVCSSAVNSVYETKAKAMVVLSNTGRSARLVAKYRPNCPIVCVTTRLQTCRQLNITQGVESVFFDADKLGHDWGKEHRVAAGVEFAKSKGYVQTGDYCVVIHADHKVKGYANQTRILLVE", "assay": "qHTS Validation Assay for Activators of Leishmania Mexicana Pyruvate Kinase (AID 959)", "summary_of_the_method": "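Purified LmPYK (E451W mutant, 0.2 nM) was incubated 1 h at room temperature with 0.5 mM PEP and 0.1 mM ADP in 50 mM imidazole pH 7.2, 50 mM KCl, 7 mM MgCl2; ATP formed was read by PKLight luminescence, normalized to DMSO wells.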"}, "[13]": {"target": "Alpha-galactosidase A (Homo sapiens) (UniProt P06280)", "sequence (P06280 whole entry, looked up)": "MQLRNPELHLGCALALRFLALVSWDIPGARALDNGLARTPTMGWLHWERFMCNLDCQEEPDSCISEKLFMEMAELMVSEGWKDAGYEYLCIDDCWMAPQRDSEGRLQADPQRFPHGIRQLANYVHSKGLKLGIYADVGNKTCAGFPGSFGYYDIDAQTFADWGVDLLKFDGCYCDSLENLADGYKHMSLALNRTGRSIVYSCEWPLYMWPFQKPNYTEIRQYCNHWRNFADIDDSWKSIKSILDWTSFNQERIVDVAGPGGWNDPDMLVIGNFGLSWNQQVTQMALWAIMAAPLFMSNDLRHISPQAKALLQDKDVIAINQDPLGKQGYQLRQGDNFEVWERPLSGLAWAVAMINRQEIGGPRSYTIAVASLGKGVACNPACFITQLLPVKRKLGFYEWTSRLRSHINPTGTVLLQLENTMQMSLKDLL", "assay": "Counterscreen for Glucocerebrosidase Inhibitors: qHTS Assay for Human alpha-Galactosidase at pH 4.5 (AID 992)", "summary_of_the_method": "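Citrate buffer pH 4.5, Tween-20 0.005%. Enzyme 2 nM, substrate 80 uM, 20 min RT. Stop pH 10. Fluorescence Ex 365/Em 440. AC50 by Hill fit.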"}, "[14]": {"target": "alpha-glucosidase (Oryza sativa, rice) (UniProt Q653V4)", "assay": "Counterscreen for Glucocerebrosidase Inhibitors: qHTS Assay for Rice alpha-Glucosidase at pH 5.0 (AID 997)", "summary_of_the_method": "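Endpoint fluorogenic assay at pH 5.0: compounds (0.7 nM to 77 uM) titrated against 4 nM rice enzyme and 400 uM 4-MU-alpha-glucoside for 20 min at room temperature; NaOH/glycine stop, read ex 365/em 440 nm, Hill-fitted AC50.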"}, "[15]": {"assay": "qHTS Assay for Lipid Storage Modulators (AID 1519; calls by dose curve)", "settings": "Drosophila S3 cells, BODIPY lipid droplet/cell ratio, laser cytometry, cells loaded with oleic acid", "summary_of_the_method": "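Cells seeded at 5,000 per well were treated with compounds over a concentration series and loaded with oleic acid (400 uM, as added). Lipid droplet fluorescence (488 nm excitation, 500-530 nm channel) was read by laser-scanning cytometry and normalized to 20 uM Triacsin C.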"}, "[16]": {"target": "DNA repair nuclease/redox regulator APEX1 (Homo sapiens) (UniProt P27695)", "assay": "qHTS Validation Assay for Inhibitors of the Human Apurinic/apyrimidinic Endonuclease 1 (APE1) (AID 1705;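 also: TAMRA fluorescence gain over two minutes as APE1 cuts a quenched THF abasic duplex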)", "summary_of_the_method": "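qHTS, 1536-well. APE1 + cpd 15 min RT → 50 nM TAMRA/BHQ-2 THF-abasic dsDNA substrate → kinetic fluorescence, 3 reads/60 s; delta(read3−read1) = reaction progress. No-enzyme buffer = negative control.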"}, "[17]": {"target": "Endonuclease 4 (Escherichia coli (strain K12)) (UniProt P0A6C1)", "assay": "Counterscreen for APE1 Inhibitors: qHTS Validation Assay for Inhibitors of Endonuclease IV (AID 1708)", "summary_of_the_method": "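Enzyme (2 nM) + compound, 15 min RT; add 50 nM TAMRA/BHQ-2 THF-site dsDNA; kinetic read ex525/em598, 3 reads/60 s; activity = read 3 − read 1. Buffer Tris pH 7.5, 50 mM NaCl, 2 mM MgCl2, DTT, Tween-20.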"}, "[18]": {"assay": "qHTS for differential inhibitors of proliferation of Plasmodium falciparum line 7G8 (AID 1815);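 also: potency is read from the fitted curve at half-maximal effect; parasite growth measured after three days of incubation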"}},
  "note": "“And” between values parts separate entries of the source, which are not always exact repeats. Equal entries are not always repeated. Inconclusive results are not listed. Entries that show only a call come without a potency. The source made the active and inactive calls. Unless noted, calls follow the shape of the dose curve; as a rule, active = well fitted curve in the direction sought with a large enough effect; inconclusive = small, poorly fitted or top-dose-only effect, or another doubt; inactive = no such curve, though single readings can be large; an effect the other way counts as inactive or inconclusive.",
  "data": [
    {"molecule": "N#C/C(=C\\c1ccc(O)c(O)c1)C(=O)Nc1ccccc1", "values": [
      {"measurement": "Potency", "setting": "[1]", "result": "2 µM (active) and 501 nM (active)"},
      {"measurement": "activity change, negative = inhibition", "setting": "[2]", "result": "6.23% (inactive)"},
      {"measurement": "Potency", "setting": "[3]", "result": "> 46 µM (inactive)"},
      {"measurement": "Potency", "setting": "[4]", "result": "> 46 µM (inactive)"},
      {"measurement": "Potency", "setting": "[5]", "result": "12.6 µM (active)"},
      {"measurement": "Potency", "setting": "[6]", "result": "inactive"},
      {"measurement": "outcome", "setting": "[7]", "result": "inactive"},
      {"measurement": "Potency", "setting": "[8]", "result": "inactive"},
      {"measurement": "Potency", "setting": "[9]", "result": "inactive"},
      {"measurement": "Potency", "setting": "[10]", "result": "inactive"},
      {"measurement": "Potency", "setting": "[11]", "result": "25.1 µM (active)"},
      {"measurement": "Potency", "setting": "[12]", "result": "inactive"},
      {"measurement": "outcome", "setting": "[13]", "result": "inactive"},
      {"measurement": "outcome", "setting": "[14]", "result": "inactive"},
      {"measurement": "activity change, negative = inhibition", "setting": "[15]; at 57.5 µM (top of the series)", "result": "-21.4% (inactive)"},
      {"measurement": "max response", "setting": "[15]; measured here: cell count channel max response", "result": -56.6, "unit": "%"},
      {"measurement": "max response", "setting": "[15]; measured here: lipid channel max response", "result": -66.1, "unit": "%"},
      {"measurement": "Potency", "setting": "[16]", "result": "inactive"},
      {"measurement": "Potency", "setting": "[17]", "result": "inactive"},
      {"measurement": "Potency", "setting": "[18]", "result": "8.91 µM (active)"}
    ]}
  ]
}
